How the values were obtained:
[1] = system: Vero E6 infected with SARS-CoV-2; assay: morphology score (similarity to uninfected cells); higher = more like uninfected cells; conditions: 24 h
[2] = system: Vero E6 infected with SARS-CoV-2; assay: SARS-CoV-2 infection rate relative to infected DMSO; higher = more infection, active = 60 or less; conditions: 24 h

Structure (SMILES) | morphology score [1] | SARS-CoV-2 infection rate [2]
CC1(C)OC(=O)C(OCC2CC2)=C1c1ccc(S(C)(=O)=O)cc1 [firocoxib] (10 µM) | 0.218 | 84.5% (inactive)
Cc1csc(-c2nnc(Nc3ccc(Oc4ncccc4-c4ccnc(N)n4)cc3)c3ccccc23)c1 (0.833333 µM) | 0.202 | 19.5% (active)
COc1ccccc1CN[C@H]1CCCN[C@H]1c1ccccc1 (10 µM) | 0.24 | 86% (inactive)
C[C@@H]1O[C@@H]1P(=O)(O)O (10 µM) | 0.00316 | 104% (inactive)
CCCCCCCCCCCCCCCCCCCCCCO [docosanol] (10 µM) | 0.0474 | 102% (inactive)
O=c1c(-c2ccc(O)cc2)coc2cc(O)cc(O)c12 [genistein] (10 µM) | -0.211 | 119% (inactive)
COc1ccc(Cl)cc1C(=O)NCCc1ccc(C(=O)O)cc1 [meglitinide] (10 µM) | 0.13 | 102% (inactive)
CCc1ccc(Cc2ccc3c(c2)[C@]2(OC3)O[C@H](CO)[C@@H](O)[C@H](O)[C@H]2O)cc1 [tofogliflozin] (10 µM) | 0.023 | 94.5% (inactive)
CC(C)(O)C(Cl)(Cl)Cl [chlorobutanol] (10 µM) | 0.123 | 106% (inactive)
C#CC1(OCC(O)CN2CCN(c3cccc(C(F)(F)F)c3)CC2)CCCCC1 (configuration not stated) [terciprazine] (10 µM) | 0.107 | 104% (inactive)
O=C1NC(=S)NC(=O)C1C(=O)Nc1ccccc1 [merbarone] (10 µM) | 0.103 | 99% (inactive)
C[C@]12CCC(=O)C[C@@H]1CC[C@@H]1[C@@H]2CC[C@]2(C)[C@@H](O)CC[C@@H]12 [Dihydrotestosterone] (10 µM) | -0.034 | 110% (inactive)
CC(C)OC(=O)C1=CN(C(=O)c2ccc(F)c(F)c2)CC(C)(C)c2c1[nH]c1ccccc21 (10 µM) | 0.0521 | 100% (inactive)
O=C(N/N=C/c1ccc([N+](=O)[O-])o1)c1cc([N+](=O)[O-])cc([N+](=O)[O-])c1O [nifursol] (10 µM) | 0.0974 | 111% (inactive)
COc1ccc(-c2nc(C(=O)N3CCN(C)CC3)sc2-c2ccc(OC)cc2)cc1 (10 µM) | 0.211 | 93.5% (inactive)
Cn1c(CNc2ccc(C(=N)N)cc2)nc2cc(C(=O)N(CCC(=O)O)c3ccccn3)ccc21 [dabigatran] (10 µM) | 0.269 | 96% (inactive)
CC(C)(O)CC[C@@H](O)[C@](C)(O)[C@H]1CC[C@@]2(O)C3=CC(=O)[C@@H]4C[C@@H](O)[C@@H](O)C[C@]4(C)[C@H]3CC[C@]12C [20-hydroxyecdysone] (10 µM) | 0.0401 | 108% (inactive)
CC1(C)Oc2ccc(C#N)cc2[C@H](N(Cc2ncc[nH]2)c2ccc(Cl)cc2)[C@H]1O (10 µM) | 0.455 | 81% (inactive)
OCCNCCCOc1cccc(Cl)c1Cl (0.833333 µM) | 0.093 | 112% (inactive)
N#Cc1c(Oc2ccc(F)c(NC(=O)Cc3cccc(C(F)(F)F)c3)c2)ccc2nc(NC(=O)C3CC3)sc12 (10 µM) | -0.304 | 108% (inactive)
O=C(O)C(O)Cc1ccc(O)c(O)c1 (configuration not stated) [sodium-danshensu] (10 µM) | 0.114 | 106% (inactive)

Structure (SMILES) | morphology score [1] | SARS-CoV-2 infection rate [2]
C[C@H]1C[C@H]2[C@@H]3CCC4=CC(=O)C=C[C@]4(C)[C@H]3C(=O)C[C@]2(C)[C@@]1(O)C(=O)CO [Betapar (Meprednisone)] (10 µM) | 0.0238 | 108% (inactive)
CCn1cnc(C(=O)NC)c1C(=O)NC [ethimizol] (10 µM) | 0.114 | 96.5% (inactive)
CCc1cc(C(N)=S)ccn1 [ethionamide] (10 µM) | 0.155 | 102% (inactive)
NCCCC[C@H](NC(=O)[C@@H](Cc1cc(Br)c(O)c(Br)c1)NC(=O)N1CCC(N2Cc3ccccc3NC2=O)CC1)C(=O)N1CCN(c2ccncc2)CC1 (10 µM) | 0.0352 | 110% (inactive)
CN1C2CCC1CC(OC(c1ccccc1)c1ccc(Cl)cc1)C2 (configuration not stated) (0.833333 µM) | 0.251 | 98.5% (inactive)
O=C(O)c1ccccc1Nc1cc(Cl)ccc1C(=O)O [lobenzarit] (10 µM) | 0.04 | 113% (inactive)
CCOC(=O)c1ncn2c1CN(C)C(=O)c1cc(N=[N+]=[N-])ccc1-2 (10 µM) | 0.00535 | 110% (inactive)
C[C@H](N[C@@H](CCc1ccccc1)C(=O)O)C(=O)N1CCC[C@H]1C(=O)O [enalaprilat] (10 µM) | -0.0398 | 107% (inactive)
NC(CO)C(=O)NNCc1ccc(O)c(O)c1O (configuration not stated) [benserazide] (10 µM) | -0.102 | 96.5% (inactive)
CC[C@@H](C)c1ccc(NC(=O)Cn2cnc3c2c(=O)n(C)c(=O)n3C)cc1 (racemic) (10 µM) | 0.119 | 92% (inactive)
CCC(=O)O[C@@H]1CC(=O)O[C@H](C)C/C=C/C=C/[C@H](O)[C@H](C)C[C@H](CC=O)[C@H](O[C@@H]2O[C@H](C)[C@@H](O[C@H]3C[C@@](C)(O)[C@@H](OC(=O)CC)[C@H](C)O3)[C@H](N(C)C)[C@H]2O)[C@H]1OC [midecamycin] (10 µM) | 0.2 | 102% (inactive)
Cc1ccc(/C=C2\CNC/C(=C\c3ccc(C)cc3)C2=O)cc1 (0.833333 µM) | 0.168 | 93% (inactive)
CC(=O)Nc1ccc(O)cc1 [paracetamol] (10 µM) | -0.0685 | 103% (inactive)
Nc1cc(Cl)c(N=C2NCCN2)c(Cl)c1 [apraclonidine] (10 µM) | -0.0224 | 110% (inactive)
Clc1ccc(N2CCN(Cc3c[nH]c4ncccc34)CC2)cc1 (10 µM) | -0.0196 | 108% (inactive)
Nc1nccc(/C=C/c2ccccc2)n1 (10 µM) | 0.324 | 93% (inactive)
C(#CCN1CCCC1)CN1CCCC1 [tremorine] (10 µM) | 0.107 | 96% (inactive)
COc1cccc2c1C(=O)c1c(O)c3c(c(O)c1C2=O)C[C@@](O)(C(C)=O)C[C@@H]3O[C@H]1C[C@H](N)[C@H](O)[C@H](C)O1 [daunorubicin] (10 µM) | -0.0163 | 106% (inactive)
CO[C@H]1/C=C/O[C@@]2(C)Oc3c(C)c(O)c4c(O)c(c(/C=N/N5CCN(C)CC5)c(O)c4c3C2=O)NC(=O)/C(C)=C\C=C\[C@H](C)[C@H](O)[C@@H](C)[C@@H](O)[C@@H](C)[C@H](OC(C)=O)[C@@H]1C [rifampin] (0.833333 µM) | -0.0289 | 112% (inactive)
COc1ccc(C2CC(c3ccccc3)=NN2c2ccc(S(N)(=O)=O)cc2)cc1 (configuration not stated) (10 µM) | 0.152 | 87% (inactive)
Cc1ccc(NC(=O)c2cccc(N(C)C)c2)cc1NC(=O)c1ccc(O)cc1 (10 µM) | -0.0598 | 97.5% (inactive)

Structure (SMILES) | morphology score [1] | SARS-CoV-2 infection rate [2]
CCN1CCN(c2cc3c(cc2F)c(=O)c(C(=O)O)cn3C2CC2)CC1 [enrofloxacin] (10 µM) | 0.0599 | 112% (inactive)
O=C(c1ccccc1)c1ccc2n1CCC2C(=O)O (configuration not stated) [ketorolac] (10 µM) | 0.000781 | 107% (inactive)
NCc1ccccc1CC(=O)N[C@@H]1C(=O)N2C(C(=O)O)=C(CSc3nnnn3CC(=O)O)CS[C@H]12 [ceforanide] (10 µM) | 0.13 | 100% (inactive)
C[C@@H]1O[C@@H](O[C@@H]2[C@@H](O)[C@H](OCCc3ccc(O)c(O)c3)O[C@H](CO)[C@H]2OC(=O)/C=C/c2ccc(O)c(O)c2)[C@H](O)[C@H](O)[C@H]1O [verbascoside] (10 µM) | 0.0986 | 104% (inactive)
CS(=O)(=O)Nc1c(O)ccc2c1CCC[C@H]2C1=NCCN1 (10 µM) | 0.0346 | 110% (inactive)
CNC(=O)c1ccccc1Nc1nc(Nc2ccc(N3CCOCC3)cc2OC)ncc1Cl (10 µM) | -0.217 | 97.5% (inactive)
O=C(c1ccc(Cl)o1)N1CC2CNCC2C1 (configuration not stated) (10 µM) | 0.187 | 105% (inactive)
CNCCCCOc1ccccc1Cc1ccccc1 [bifemelane] (10 µM) | 0.517 | 65% (inactive)
CN(C)C(=S)SC(=S)N(C)C [tetramethylthiuram-monosulfide] (10 µM) | -0.225 | 116% (inactive)
C=C1C(=O)O[C@@H]2[C@H]3C(C)=CC[C@@]34O[C@@]4(C)CC[C@@H]12 [arglabin] (10 µM) | 0.144 | 68% (inactive)
Oc1ccnc2cc(Cl)ccc12 [chloroxoquinoline] (10 µM) | 0.159 | 99.5% (inactive)
COc1cc2nc(N3CCN(C(=O)c4ccco4)CC3)nc(N)c2cc1OC [prazosin] (10 µM) | -0.0585 | 107% (inactive)
CN(CC[C@@H](Oc1ccc(-c2ccccc2)cc1)c1ccc(F)cc1)CC(=O)O (10 µM) | 0.036 | 108% (inactive)
O=C(O)CCC(=O)c1ccc(-c2ccccc2)cc1 [fenbufen] (10 µM) | -0.0471 | 104% (inactive)
C=C1C(=O)O[C@@H]2C[C@@]3(C)CCC[C@H](C)C3=C[C@H]12 [alantolactone] (10 µM) | 0.304 | 32% (active)
c1cnc(SCc2cccnc2)nc1 [tasuldine] (10 µM) | 0.175 | 99.5% (inactive)
C[C@@H](CN)CC(=O)O [3-methyl-GABA] (10 µM) | 0.0225 | 102% (inactive)
Nc1ncnc2c1c(COc1cccc(Cl)c1)nn2C1CCOCC1 (10 µM) | 0.00558 | 104% (inactive)
CCC(CC)(CC(=O)Nc1cccc(/C=C/c2nc(C3CCC3)cs2)c1)C(=O)O [cinalukast] (10 µM) | 0.068 | 105% (inactive)
